This is an account of results in PubChem BioAssay AID504373 (National Center for Advancing Translational Sciences (NCATS), 2011).

“And” between values parts separate entries of the source, which are not always exact repeats. Equal values may be shown once. Inconclusive results are not listed. A structure can be active in one record and inactive in another. The source made the active and inactive calls.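 The calls were made as follows: active = fewer circulating green fluorescent tagged thrombocytes in treated fish, with no visible harm to the embryos; inconclusive = compound visibly harmful to the embryos; inactive = no drop in circulating tagged thrombocytes.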

The first experiment is described as follows: qHTS Assay for Compounds Blocking the Interaction Between CBF-beta and RUNX1 for the Treatment of Acute Myeloid Leukemia: Zebrafish assay for Hematopoiesis, SAR for Probe. The note with it: GFP-cd41 zebrafish embryos, microscopy, 5 days, at 10 uM, stronger effect = lower value. The source says: NIH Chemical Genomics Center [NCGC] NIH Molecular Libraries Probe Production centers Network [MLPCN] MLPCN Grant: X01MH083259-01 Assay Submitter (PI): Paul Liu NCGC Assay Overview: Core Binding Factor (CBF) abnormalities are associated with 20-25% of all acute myeloid leukemias (AML), of which 5-10% are further sub classified as acute myelomonocytic leukemia with eosinophilia, also known as M4Eo in the FAB classification scheme. This subtype of leukemia is usually associated with chromosome 16 inversion (p13:q22). Chromosome 16 inversion results in formation of the fusion oncogene CBFB-MYH11, which encodes the fusion protein CBF-beta-SMMHC. […] It has been hypothesized that the interference of CBF-beta and RUNX1 binding could have therapeutic implications for patients with CBF mediated leukemias. We developed a CBF-beta and RUNX1 binding assay in AlphaScreenTM format and optimized it for high throughput screening to search for inhibitors. The goal of this project is to screen MLPCN's compound collection (MLSMR) for identifying the inhibitors of the interaction between CBF-beta and RUNX1 proteins as research probes. If these probes work well in the animal models, the ultimate goal of this project is to development a new drug treatment for this disease. […] These fish contain a genomic modulation where GFP has been fused to cd41, a marker for thrombocytes, and thus circulating thrombocytes can be easily imaged in anesthetized fish.
Assay protocol: GFP-cd41 zebrafish were kindly provided by the Liu lab. Zebrafish embryos were incubated with compound (<0.1% DMSO final) at 48 hours post fertilization, for 5 days. Embryos were manually scored under a microscope with GFP illumination for circulating GFP-tagged thrombocytes. Keywords: MLSMR, MLPCN, NIH Roadmap, qHTS, NCGC, Core binding factor, CBF, CBF-beta, Acute myeloid leukemia
In general terms: In qHTS, concentration-response curves come from the screen itself.
In turn, `NCCCC(=O)Nc1ccc(Cl)cc1C(=O)c1ccc[nH]1` returned a fish with circulating GFP thrombocytes of 93.3%.
On the same count and under the same terms, the result for `CN(C)CC(=O)Nc1ccc(Cl)cc1C(=O)c1ccc[nH]1` reads 70%.

The same experiment, now with this note: GFP-cd41 zebrafish embryos, microscopy, 5 days, at 25 µM, stronger effect = lower value.
Consider `N[C@H](Cc1ccccc1)C(=O)Nc1ccc(Cl)cc1C(=O)c1ccc[nH]1`, for which the fish with circulating GFP thrombocytes was 100% (inactive).
Still for that read-out and setting: the result for `Nc1ccc(Cl)cc1C(=O)c1ccc[nH]1` reads 83.3% (active); that for `C[C@@H](N)C(=O)Nc1ccc(Cl)cc1C(=O)c1ccc[nH]1`, 100% (inactive).
For the compound `CNCC(=O)Nc1ccc(Cl)cc1C(=O)c1ccc[nH]1`, the fish with circulating GFP thrombocytes is 100% (inactive).
On the same count and under the same terms, the result for `N[C@@H](CC(=O)O)C(=O)Nc1ccc(Cl)cc1C(=O)c1ccc[nH]1` reads 100% (inactive); that for `CNCc1nc(-c2ccc[nH]2)c2cc(Cl)ccc2n1`, 100% (inactive); that for `N[C@@H](CCC(=O)O)C(=O)Nc1ccc(Cl)cc1C(=O)c1ccc[nH]1`, 100% (inactive).
On the same count and under the same terms, for `C[C@H](N)C(=O)Nc1ccc(Cl)cc1C(=O)c1ccc[nH]1` the value was 100% (inactive); for `N[C@H](C(=O)Nc1ccc(Cl)cc1C(=O)c1ccc[nH]1)c1ccccc1`, 100% (inactive); for `NCCCC(=O)Nc1ccc(Cl)cc1C(=O)c1ccc[nH]1`, 100% (inactive).
Take `CCC(=O)Nc1ccc(Cl)cc1C(=O)c1ccc[nH]1`: the fish with circulating GFP thrombocytes is 100% (inactive).
Consider `NCC(=O)Nc1ccc(Cl)cc1C(=O)c1ccc[nH]1`, for which the fish with circulating GFP thrombocytes was 100% (inactive).
The same measure, in the same setting: for `CC(C)[C@H](N)C(=O)Nc1ccc(Cl)cc1C(=O)c1ccc[nH]1` the value was 100% (inactive); for `O=C(c1ccc[nH]1)c1cc(Cl)ccc1NC(=O)[C@@H]1CCCN1`, 100% (inactive); for `NC(=O)C[C@H](N)C(=O)Nc1ccc(Cl)cc1C(=O)c1ccc[nH]1`, 100% (inactive).
Same read-out and setting: for `CN(C)CC(=O)Nc1ccc(Cl)cc1C(=O)c1ccc[nH]1` the value was 59.4% (active).
On the same count and under the same terms, for `NCCCC[C@H](N)C(=O)Nc1ccc(Cl)cc1C(=O)c1ccc[nH]1` the value was 100% (inactive); for `CC(=O)Nc1ccc(Cl)cc1C(=O)c1ccc[nH]1`, 70.8% (active) and 100% (inactive).
Turning to `NC(N)=NCCC[C@H](N)C(=O)Nc1ccc(Cl)cc1C(=O)c1ccc[nH]1`, the fish with circulating GFP thrombocytes is 100% (inactive).
The same measure, in the same setting: the result for `N[C@@H](Cc1ccccc1)C(=O)Nc1ccc(Cl)cc1C(=O)c1ccc[nH]1` reads 100% (inactive).
For `NCCC(=O)Nc1ccc(Cl)cc1C(=O)c1ccc[nH]1`, the fish with circulating GFP thrombocytes is 100% (inactive).
In the case of `CC(C)(N)C(=O)Nc1ccc(Cl)cc1C(=O)c1ccc[nH]1`, the fish with circulating GFP thrombocytes is 100% (inactive).

The experiment is the same for the next values; noted with them: GFP-cd41 zebrafish embryos, microscopy, 5 days, at 50 uM, stronger effect = lower value.
For the compound `Nc1ccc(Cl)cc1C(=O)c1ccc[nH]1`, the fish with circulating GFP thrombocytes is 70.8%.
For `CC(=O)Nc1ccc(Cl)cc1C(=O)c1ccc[nH]1`, the fish with circulating GFP thrombocytes is 66.7%.
